A selection: hits, their analogues and other compounds. The true share with any hit is near 2.2%.
BaF3 parental: parental Ba/F3 viability inhibition as JAK2V617F counter-screen; inhibition, % at 5.6 µM; CellTiter-Glo ATP luminescence; AID 1486; 220,000 compounds, 1.1% hits;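 active = inhibition above a per-campaign cutoff, the mean inhibition of all tested compounds plus 3 SD, cut at about 27% in these data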;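 also: 0% = DMSO wells and 100% = JAK Inhibitor I control wells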
IEC-6 tox: counter-screen for KLF5 inhibitors: cytotoxicity in IEC-6 cells | IEC-6 cytotoxicity, luminescence viability | 290,000 compounds, 0.78% hits | AID 1825 | inhibition, % at 5 µM; in the data active = inhibition above about 22%;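 also: 0% = plate median of test compound wells and 100% = cytotoxic reference compound wells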
KLF5 inhibitor: kruppel-like factor 5 inhibition; 290,000 compounds, 0.23% hits; DLD-1 KLF5 promoter-luciferase reporter, luminescence; AID 1700; inhibition, % at 5 µM;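 active = inhibition above a per-plate limit of that plate's mean compound inhibition plus 3 SD, cut at about 60% in these data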;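 also: 0% = DMSO wells and 100% = LY294002 at 200 µM; higher means less KLF5 promoter-driven luciferase light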
aSyn 5UTR inh: 5' untranslated region of α-synuclein, MLPCN primary screen; 300,000 compounds, 0.82% hits; alpha-synuclein 5'UTR reporter, inhibitor activity; inhibition, % (tested at 7.5 µM); in the data active = inhibition above about 60%;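 also: H4 neuroglioblastoma cells stably carrying SNCA 5'UTR luciferase fusion; 0% = DMSO wells and 100% = positive control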
APP transl inh: APP translation inhibition; inhibition, % at 2 µM; SH-SY5Y APP 5'UTR-luciferase reporter, luminescence; 190,000 compounds, 0.82% hits;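 active = inhibition above a set limit, derived from the sample mean plus 3 SD, cut at about 45% in these data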
Ba/F3 V617F tox: loss of viability in JAK2V617F-driven Ba/F3 cells; AID 1446; inhibition, % at 5.6 µM; Ba/F3 EpoR-JAK2V617F viability, ATP luminescence; 220,000 compounds, 1.1% hits;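 active = inhibition above the campaign mean plus 3 SD over all tested compounds, cut at about 24% in these data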;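 also: cytokine-independent growth of Ba/F3 cells driven by EpoR plus mutant JAK2; 0% = DMSO-treated cells and 100% = JAK inhibitor I control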
An asterisk follows results filed as active; x = not tested or not shown.

SMILES | BaF3 parental | IEC-6 tox | KLF5 inhibitor | aSyn 5UTR inh | APP transl inh | Ba/F3 V617F tox
CCOC(=O)c1cccc(-[n+]2c(-c3ccccc3)cc(-c3ccccc3)cc2-c2ccccc2)c1 | x | x | x | 8 | x | x
Cc1ccc2c(c1)C1CN(C)CCC1N2C(=O)/C(C#N)=C/c1ccc2c(c1)OCO2 (stereo not drawn) | 6 | -5 | -7 | 2 | 8 | 1
COc1ccc(C(C)=O)cc1CC(C(=O)c1ccc(F)cc1)N(C)C (stereo not drawn) | 40* | -4 | -18 | -3 | -5 | 1
CCOC(=O)c1ccc(-[n+]2c(-c3ccccc3)cc(-c3ccccc3)cc2-c2ccccc2)cc1 | x | x | x | -38 | x | x
CCCCCCn1c(=O)c(C(=O)Nc2ncccc2O)c(O)c2ccccc21 | x | 1 | 45 | 92* | x | x
Cn1nccc1C(=O)N1CCC2(CC1)OCCO2 | x | -4 | -23 | 0 | x | x
C[n+]1c(-c2ccccc2)cc(-c2ccc(Cl)cc2)cc1-c1ccccc1 | 30* | 8 | -2 | 0 | -6 | 46*
COc1ccc(C(C)=O)cc1CC(C(=O)c1ccc(C)c(C)c1)N(C)C (stereo not drawn) | 3 | 2 | 1 | 8 | 12 | -4
C/C=C(\C)C(=O)OC1C(C)=C2C(C1OC(=O)CCCCC)C(C)(OC(C)=O)CC(OC(=O)CCC)C1(O)C2OC(=O)C1(C)O (stereo not drawn) | x | x | x | 108* | x | x
COC(=O)C(=O)N1CC2(C)CNCC(C)(C1)C2=O | 6 | 2 | -21 | 27 | 13 | 2
COC(=O)CSC1=NP(=S)(SCC(=O)OC)N2CCCC2=C1C#N (stereo not drawn) | 78* | -3 | -9 | -7 | 0 | 0
Cc1cc(C)cc(N2C(=O)NC(=O)/C(=C\C=C\c3ccco3)C2=O)c1 | 5 | -6 | -17 | -116 | 46* | 1
Cc1ccc(-c2cc(-c3ccc(C)cc3)[n+](-c3ccc(C(=O)[O-])cc3)c(-c3ccc(C)cc3)c2)cc1 | x | x | x | 83* | x | x
CCC(=Nc1ccc(OC)cc1OC)c1c(O)[nH]c(=O)[nH]c1=O | 7 | -2 | -12 | 28 | -15 | 3
CCCCCCCCCCCCCCCC[N+](C)(C)C | x | x | x | 98* | x | x
CC(=O)O[C@@H]1/C=C/[C@](C)(O)C[C@@H](C)C/C=C/[C@H]2[C@@H]3O[C@]3(C)[C@@H](C)[C@H]3[C@H](Cc4ccccc4)NC(=O)[C@@]312 | x | x | x | 114* | x | x
COc1ccc(O)c2c(=O)c3c(OC)cc4c(c3oc12)C1C=COC1O4 (stereo not drawn) | 8 | 30* | 2 | 94* | x | 4
CCC1C2Cn3c(nc4ccccc43)C1N(C)O2 (stereo not drawn) | x | x | x | -4 | x | x
Cc1ccc(NP(=O)(Oc2ccccc2F)Oc2ccccc2F)cc1 | 66* | -7 | -12 | 9 | 0 | -2
Cc1ccc(-c2cc(-c3ccc(C)cc3)[n+](-c3ccccc3)c(-c3ccc(C)cc3)c2)cc1 | x | x | x | 76* | x | x
O=C1CC(c2ccccc2)CN1 (stereo not drawn) | -3 | -1 | -8 | -4 | x | -4
CCCCCn1c(=O)c(C(=O)NCc2ccncc2)c(O)c2ccccc21 | 2 | 0 | -9 | 65* | 16 | -2
CN(C)C(Cc1ccccc1)C(=O)c1ccc(-c2ccccc2)cc1 (stereo not drawn) | 6 | 0 | -15 | -31 | x | 1
COC(=O)C1=C(c2cc3ccccc3s2)C[C@@H]2CC[C@H]1N2C(=O)N1CCC(C)CC1 | x | x | x | 31 | x | x
CNC(=O)O/N=C/c1nn(C(=O)C(C)(C)C)cc1Br | 0 | -4 | -15 | 2 | x | -6
SMILES | BaF3 parental | IEC-6 tox | KLF5 inhibitor | aSyn 5UTR inh | APP transl inh | Ba/F3 V617F tox
COc1ccc(C(=O)C(Cc2ccccc2)N(C)C)cc1 (stereo not drawn) | 36* | 0 | -20 | -21 | -7 | 35*
O=c1c2ccccc2nc(/C=C/c2ccc([N+](=O)[O-])o2)n1-c1ccc(O)cc1 | 3 | -4 | -31 | 100* | 80* | 3
CN(C)c1ccc(-[n+]2c(-c3ccccc3)cc(-c3ccccc3)cc2-c2ccccc2)cc1 | 94* | 71* | 60 | 84* | 45 | 101*
CCCCCn1c(=O)c(C(=O)Nc2ccccn2)c(O)c2ccccc21 | x | -1 | -34 | 65* | x | x
CC(c1ccccc1)[n+]1ccccc1 (stereo not drawn) | x | x | x | 26 | x | x
Cc1ccc(-n2c(O)c(C=Nc3ccccc3N)c(=O)[nH]c2=O)cc1C | 4 | 4 | -51 | -16 | -135 | 1
CCCCCCn1c(=O)c(C(=O)Nc2cnccn2)c(O)c2ccccc21 | 2 | 4 | 2 | 67* | 15 | 1
COc1ccc(C[C@H]2NC[C@H](O)[C@H]2OC(C)=O)cc1 | x | x | x | 112* | x | x
O=[N+]([O-])c1cccc(CN2CCN(Cc3ccc(Br)cc3)CC2)c1 | 7 | -2 | 4 | 2 | -28 | 1
O=[N+]([O-])c1cc(Cl)c(O)c(-[n+]2c(-c3ccccc3)cc(-c3ccccc3)cc2-c2ccccc2)c1 | x | -8 | -12 | -8 | x | x
COCCN1Cc2cc(=O)n3c([nH]c4ccccc43)c2C1=N | -1 | 3 | -49 | -59 | -18 | -2
O=C(CCn1nc(-c2ccc(Cl)cc2)ccc1=O)N1CCC2(CC1)OCCO2 | 12 | -8 | -1 | 16 | -13 | 1
Cc1nc2cc(-c3ccc(Cl)cc3)nn2c(C)c1CCC(=O)N1CCC2(CC1)OCCO2 | 4 | 0 | -21 | x | 50* | 0
O=c1[nH]c(O)c(C=Nc2ccc(Cl)c(C(F)(F)F)c2)c(=O)[nH]1 | x | 4 | -2 | 1 | x | x
Cc1ccsc1C(=O)C1CCCN(Cc2cccn2-c2ccccn2)C1 (stereo not drawn) | 4 | 0 | -14 | 20 | 13 | -3
O=c1[nH]c(=O)n(-c2ccc(F)cc2)c(O)c1C=Nc1ccccc1N1CCCC1 | 38* | -2 | 1 | -1 | -2 | 5
Cc1ccc(NC(=O)CCNC(=O)N2C[C@H]3C[C@@H](C2)c2cccc(=O)n2C3)c(C)c1 | x | 8 | 4 | 5 | x | x
CCOc1ccccc1CN1C2CCC1CC(c1ccc(C)cc1)C2 (stereo not drawn) | x | 4 | -7 | -15 | x | x
CCCCCOc1ccc(C)cc1CN(CCCl)CCCl | 2 | -3 | -18 | -13 | x | -4
Cc1ccc(-c2cc(-c3ccccc3)cc(-c3ccccc3)[n+]2-c2ccccc2)cc1 | x | x | x | 85* | x | x
CN1CCC(N(C)c2nc(-c3ccc([N+](=O)[O-])cc3)nc3ccccc23)CC1 | 21 | 16 | -6 | 75* | 5 | 4
CC1CCN(C(=O)c2ccc(N3CC4CC(C3)c3cccc(=O)n3C4)c([N+](=O)[O-])c2)CC1 (stereo not drawn) | 7 | -5 | -14 | -5 | 2 | -2
CSC1=NP(=S)(SC)N2CCCC2=C1C#N (stereo not drawn) | 4 | 1 | -5 | 5 | -3 | 0
CCC(=Nc1cc(OC)ccc1OC)c1c(O)[nH]c(=O)[nH]c1=O | -1 | -3 | -30 | 71* | 0 | -3

Screening data from PubChem.
